High-throughput results as filed in PubChem BioAssay.
Only some compounds are listed: those with a hit (about 2.5% of all), similar ones and a draw of the others.
CHT allo act = human CHT allosteric activation; Q9GZV3; CHT-expressing cells, membrane potential dye, choline EC20; stronger effect = higher value; LV-AA mutant CHT in HEK293 cells; B-score at 10 µM; hit rate 0.49% among 310,000;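 active means initial fluorescence not abnormally high and integrated response B-score, plate-corrected, over 3 SD above library mean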
ANO1 activ = activators or potentiators of mouse TMEM16A chloride channel. B-score at 10 µM. HEK293 TMEM16A/YFP-H148Q/I152L, iodide quench fluorescence; stronger effect = lower value. AID 623877. hit rate 0.3% among 340,000. Q8BHY3;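 active means fluorescence-ratio B-score plate-corrected deviation score at least 3 library SD below zero, with starting fluorescence score within 5 deviations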;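 further: channel opened by trigger with iodide after compound preincubation; score built on the fluorescence ratio of max minus min over baseline; more negative score means more quench and so TMEM16A activation or potentiation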
TMEM16A inh = blocks the mouse calcium-activated chloride channel TMEM16A; Q8BHY3; HEK293 TMEM16A/YFP iodide influx fluorescence, ionomycin; normalized B-score (activity score, 25-100; higher = stronger inhibition) at 10 µM; hit rate 1.2% among 310,000; AID 588511;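 active means ratio plate-corrected score three or more library SD toward inhibition, starting fluorescence score within five deviations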;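 further: score derived from kinetic fluorescence span divided by baseline fluorescence per well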
PKA-R1A activ = activates the PKA-R1A holoenzyme complex | P00514+P68181 | PKA-R1A dissociation, Cy5-IP20 fluorescence polarization; scaled: DMSO 0%, 113 µM cGMP 100% | activation, % at 11.4 µM | hit rate 0.083% among 340,000;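 active means percent activation above the mean of all tested compounds plus 3 SD, cut at about 19% in these data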;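 further: higher means more PKAc released from R1A so a rise in polarization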
CHT block = human CHT choline transport inhibition | Q9GZV3 | CHT-expressing cells, membrane potential dye, choline response; stronger effect = lower value | B-score at 10 µM | hit rate 0.86% among 310,000;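 active means B-score over 3 SD under the library average, and starting fluorescence ratio not unusually high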;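 further: choline stimulus applied at its EC90 after an EC20 pre-addition; B-score computed on integrated fluorescence ratio after choline addition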
PKA-R2B activ = activates the human PKA-R2B holoenzyme complex; P22694+P31323; PKA-R2B holoenzyme dissociation, Cy5-IP20 fluorescence polarization; R2B truncated from residue 108, S112A mutant; 0% DMSO only, 100% 113 µM cGMP; activation, % at 11.4 µM; hit rate 0.079% among 340,000; AID 504700;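 active means activation above a cutoff set at the mean over all compounds plus 3 SD, cut at about 18% in these data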;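 further: higher means more holoenzyme dissociation and a rise in polarization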
Target sequence (P31323 whole entry, looked up, other chains not shown, the tested form may be a part): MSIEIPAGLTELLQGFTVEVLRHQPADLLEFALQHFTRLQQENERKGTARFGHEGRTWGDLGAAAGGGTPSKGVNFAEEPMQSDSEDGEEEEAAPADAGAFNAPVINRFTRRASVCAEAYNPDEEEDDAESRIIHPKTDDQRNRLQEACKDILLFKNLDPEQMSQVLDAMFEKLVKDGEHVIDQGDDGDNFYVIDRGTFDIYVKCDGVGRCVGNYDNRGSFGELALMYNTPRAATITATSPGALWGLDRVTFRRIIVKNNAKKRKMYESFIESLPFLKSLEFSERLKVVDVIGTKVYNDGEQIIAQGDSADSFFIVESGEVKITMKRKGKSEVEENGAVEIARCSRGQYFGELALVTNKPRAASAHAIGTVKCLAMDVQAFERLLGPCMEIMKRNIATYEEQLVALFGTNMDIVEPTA
CHT inh conf = confirmation of human choline transporter CHT inhibitors | shares compounds with CHT block | CHT-expressing cells, choline membrane potential dye; LV-to-AA substituted CHT, HEK293 cells | CHT activity remaining % of control (stronger effect = lower value), % at 10 µM | hit rate 70% among 2,400 | AID 493221;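 active means choline transporter activity left, mean of duplicates at 10 µM, below buffer-only control mean minus 3 SD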;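 further: depolarization triggered by choline at its EC90 following an EC20 pre-addition; 0% = hemicholinium-3 full block and 100% = buffer-only control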
HEK293 MPD ctr = activity in parental HEK293 cells lacking CHT. hit rate 4% among 2,400. shares compounds with CHT block. AID 493222. membrane potential dye, choline response; active = decrease or increase beyond buffer ±3SD. membrane potential ratio readout (active if shifted either direction beyond buffer ±3SD; no single direction) at 10 µM;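 further: parental cells lack the transporter so any hit is non-specific; ratio is peak minus trough fluorescence over baseline after EC90 choline challenge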
Starred values were filed as active, the others as inactive; i = inactive; / = no result given.

SMILES	CHT allo act	ANO1 activ	TMEM16A inh	PKA-R1A activ	CHT block	PKA-R2B activ	CHT inh conf	HEK293 MPD ctr
Cc1ccccc1OCc1nnc(SCC(=O)NCc2ccccc2)n1C	i	i	i	8	i	-14	/	/
Cc1n[nH]c(C)c1Sc1ccccc1N=Cc1cc(Cl)cc([N+](=O)[O-])c1O	i	i	i	-1	-7.9*	4	36%*	i
CCOC(=O)C(CCCCCOc1ccccc1[N+](=O)[O-])C(=O)OCC	i	i	i	-4	i	-4	/	/
CCc1cccc(NC(=O)C2CCCN(c3ncnc4c3nc3n4CCCCC3)C2)c1 (centres undefined)	i	i	i	-3	i	-1	/	/
COCCOC(=O)c1c(C)oc2ccc(OCc3cc(C(=O)OC)oc3C)cc12	i	i	i	-4	i	-9	/	/
Cc1n(Cc2ccccc2)c2ccccc2[n+]1Cc1ccccc1	i	i	i	-7	i	2	/	/
CC(=O)c1cccc(OCC(=O)c2cc(C)n(-c3cc(C)on3)c2C)c1	i	i	i	0	-5*	-1	63%*	i
COc1ccc(CNC(=O)[C@H](C)NC(=O)N2CCn3c2nc2ccccc23)cc1	i	i	i	2	-6*	7	47%*	i
CC1Cc2nc(SCC(=O)Nc3nc4ccccc4s3)n(C)c(=O)c2S1 (centres undefined)	i	i	i	-14	-5.1*	-11	i	i
CCc1cc2c(NCc3ccco3)ncnc2s1	i	i	i	-7	-6.6*	7	50%*	i
Cc1cccc(C)c1-n1nnnc1C(C)(C)N1CCN(N=O)CC1	i	i	i	-1	-7.2*	10	i	i
COc1ccc(Cn2nnnc2C(C(C)C)N(Cc2ccco2)Cc2cccs2)cc1 (centres undefined)	i	i	i	-14	i	8	/	/
Cc1cc2n(n1)C(c1ccc3c(c1)OCO3)Nc1c(C)cccc1-2 (centres undefined)	i	/	i	-9	-5.1*	-7	i	i
Cc1ccc(OCCSCc2nc3ccccc3[nH]2)cc1	i	i	i	-1	-5.5*	-11	i	i
O=C(NC(=S)Nc1ccccc1)c1cc(-c2ccccc2)nc2ccccc12	i	i	i	0	i	-13	/	/
Cc1ccccc1-n1nnnc1Sc1nnnn1-c1ccccc1	i	i	i	4	-5*	-1	64%*	i
O=C(O)CCC(=O)NNC(=O)c1cccs1	i	i	i	-6	i	-3	/	/
Cc1c(Cc2ccccc2)c(=O)oc2cc(O)ccc12	i	i	i	-5	-6.5*	-2	i	i
COc1ccc(C(=O)N2CCCCCC2)cc1OC1CCN(C(C)C)CC1	i	i	i	-2	-5*	-3	45%*	i
N=C1C(c2ccccc2)=C(O)CN1c1cccc(O)c1	i	i	i	0	-6.6*	4	i	i
COc1cc(/C=C2/C(=O)N(c3cccc(Br)c3)N=C2C)cc(OC)c1O	i	i	i	-11	-5.2*	-18	45%*	i
O=C(Nc1cc([N+](=O)[O-])ccc1O)c1cccc([N+](=O)[O-])c1	i	i	i	-6	-5.4*	-7	10%*	i
COc1ccc(C2(C(=O)Nc3ccc(S(=O)(=O)Nc4nc(C)cc(C)n4)cc3)CCCC2)cc1OC	i	i	i	-5	-7.7*	-4	29%*	i
O=C(N/N=C/c1ccc(Cl)cc1Cl)c1ccncc1	i	i	i	-1	i	-5	/	/
O=C(O)CCc1nn2c3ccccc3nc2n(Cc2ccccc2)c1=O	i	i	i	-11	i	2	/	/
SMILES	CHT allo act	ANO1 activ	TMEM16A inh	PKA-R1A activ	CHT block	PKA-R2B activ	CHT inh conf	HEK293 MPD ctr
O=C(c1ccco1)N1CCN(C(=O)c2cc3sccc3n2Cc2ccccc2)CC1	i	i	i	-3	-5.9*	4	i	i
COc1ccc(C(=O)NC2CCc3ccccc32)cc1OC1CCN(C(C)C)CC1 (centres undefined)	i	i	i	-4	-9*	-7	16%*	i
CCOC(=O)c1c(C)oc2ccc(O)c(CN(C)C)c12	i	i	i	-8	i	9	/	/
CCN(CC)C(=O)CNC(=S)N(CCCN1CCOCC1)Cc1cccs1	i	i	i	0	i	-5	/	/
COc1cccc(NC(=O)CCS(=O)(=O)c2ccc(Br)cc2)c1	i	i	i	2	i	11	/	/
Cc1cccc(NC(=O)c2ccccc2O)c1C	i	i	25*	-4	-6.4*	3	69%*	i
CCCCCNC(=O)c1ccc2c(=O)[nH]c3c(C(=O)NCC4CCCO4)sc(=S)n3c2c1 (centres undefined)	i	i	i	-6	-7.8*	-6	35%*	i
Oc1c(Br)cc(Cl)cc1C=Nc1ccccc1Br	i	i	i	-5	-7.1*	8	68%*	i
CC(=O)Nc1ccc(NC(=O)c2ccc(COc3ccccc3Br)o2)cc1	i	i	i	7	i	-5	/	/
Cc1cccc(C)c1NC(=O)CN(C)C(=O)CN1C(=O)NC2(CCCC2)C1=O	i	i	i	-5	i	-14	/	/
Cc1ccc(NC(=O)c2ccc(Cn3cc([N+](=O)[O-])cn3)cc2)c(C)c1	i	i	i	-1	-5.2*	-1	42%*	i
CCC1=NN2C(=N)/C(=C/c3ccc(OS(=O)(=O)c4ccc(C)cc4)c(OC)c3)C(=O)N=C2S1	i	i	i	4	i	0	/	/
COc1ccccc1NS(=O)(=O)c1cc(N/C(=N\S(=O)(=O)c2ccccc2)c2ccc(F)cc2)ccc1Cl	i	i	i	-8	i	-5	/	/
